The text below walks through data of PMC7862700, “An all-to-all approach to the identification of sequence-specific readers for epigenetic DNA modifications on cytosine”.

Common to all, as to experiment: DAPPL (digital affinity profiling via proximity ligation, sequencing); 10 mM Tris-HCl pH 7.5, 50 mM NaCl, 1 mM DTT, 4% glycerol, room temperature, 30 min; GST-TFs on glutathione beads, 16-mer random dsDNA library, 0.1% formaldehyde crosslink after washing; high values mean tight binding
What all share (settings): protein: recombinant; tags: N-terminal GST; dsDNA, one strand shown

One test has as its target T1, ELK4 (Homo sapiens, UniProt P28324-2 1-405).
T1 sequence: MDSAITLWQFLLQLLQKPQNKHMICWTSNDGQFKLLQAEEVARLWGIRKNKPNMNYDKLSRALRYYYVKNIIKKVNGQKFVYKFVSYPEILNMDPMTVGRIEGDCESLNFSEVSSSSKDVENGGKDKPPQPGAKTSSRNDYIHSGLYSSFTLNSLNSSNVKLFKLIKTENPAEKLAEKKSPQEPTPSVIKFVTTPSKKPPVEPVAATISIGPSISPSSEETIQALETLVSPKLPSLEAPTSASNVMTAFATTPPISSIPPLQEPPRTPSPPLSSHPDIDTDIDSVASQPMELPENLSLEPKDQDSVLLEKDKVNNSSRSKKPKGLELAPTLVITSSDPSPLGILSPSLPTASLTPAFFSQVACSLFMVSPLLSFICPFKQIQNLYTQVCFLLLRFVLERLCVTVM
In short, it runs like this: (§1)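 Binding signal is each hexamer's read frequency for a factor divided by its frequency in the tag-only sample. The factors were GST-fused human transcription factors from yeast, captured on glutathione beads, DNA-barcoded and pooled with that sample. Pools were incubated with 200 nmole of a random double-stranded 16-mer DNA library in Tris/NaCl/DTT/glycerol buffer at room temperature for 30 min, then washed, crosslinked with 0.1% formaldehyde, proximity-ligated with BsaI/T4 ligase (1 h, 37 °C), PCR-amplified and sequenced on an Illumina NextSeq500.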

A further test deals with ETV1 (Homo sapiens, UniProt P50549 1-477). The essentials:
as §1

Another test addresses T2, ERF (Homo sapiens, UniProt P50548 1-548).
T2 sequence: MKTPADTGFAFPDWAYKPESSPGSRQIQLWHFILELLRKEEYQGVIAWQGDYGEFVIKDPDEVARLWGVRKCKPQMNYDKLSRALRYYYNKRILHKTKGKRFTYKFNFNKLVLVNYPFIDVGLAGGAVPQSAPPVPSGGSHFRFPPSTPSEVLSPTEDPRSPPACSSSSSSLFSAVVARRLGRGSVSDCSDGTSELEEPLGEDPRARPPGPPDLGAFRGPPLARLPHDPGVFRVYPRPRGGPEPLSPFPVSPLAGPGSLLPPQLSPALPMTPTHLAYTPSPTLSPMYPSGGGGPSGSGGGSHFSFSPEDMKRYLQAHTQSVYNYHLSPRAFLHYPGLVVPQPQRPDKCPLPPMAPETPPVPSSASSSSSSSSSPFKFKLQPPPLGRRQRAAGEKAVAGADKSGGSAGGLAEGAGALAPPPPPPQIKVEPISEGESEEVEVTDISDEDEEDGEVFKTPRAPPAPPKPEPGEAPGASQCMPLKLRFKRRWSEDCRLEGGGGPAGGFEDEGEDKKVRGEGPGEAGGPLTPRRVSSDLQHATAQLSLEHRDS
The essentials: as §1

A further test has as its target T3, ETV3 (Homo sapiens, UniProt P41162-2 1-143).
T3 sequence: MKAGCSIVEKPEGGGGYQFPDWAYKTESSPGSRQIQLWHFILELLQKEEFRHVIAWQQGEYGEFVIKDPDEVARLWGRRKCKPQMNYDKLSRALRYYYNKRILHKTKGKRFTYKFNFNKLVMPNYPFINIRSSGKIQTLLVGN
In short, it runs like this: as §1

For another test, the target named is T4, ELK1 (Homo sapiens, UniProt P19419 1-428).
T4 sequence: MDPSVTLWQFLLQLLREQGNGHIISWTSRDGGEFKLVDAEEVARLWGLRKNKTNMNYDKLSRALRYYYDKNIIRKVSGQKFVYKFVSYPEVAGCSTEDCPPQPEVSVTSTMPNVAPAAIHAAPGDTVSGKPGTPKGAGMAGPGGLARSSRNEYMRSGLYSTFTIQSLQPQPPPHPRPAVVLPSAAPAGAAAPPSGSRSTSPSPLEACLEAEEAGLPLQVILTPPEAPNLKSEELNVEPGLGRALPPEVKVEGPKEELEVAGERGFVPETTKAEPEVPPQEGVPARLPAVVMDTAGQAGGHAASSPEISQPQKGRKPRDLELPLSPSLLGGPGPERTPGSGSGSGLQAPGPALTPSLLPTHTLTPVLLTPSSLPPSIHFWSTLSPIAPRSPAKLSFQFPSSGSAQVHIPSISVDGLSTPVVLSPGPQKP
In short, it runs like this:
as §1

The next test has as its target T5, GABPA (Homo sapiens, UniProt Q06546 1-454).
T5 sequence: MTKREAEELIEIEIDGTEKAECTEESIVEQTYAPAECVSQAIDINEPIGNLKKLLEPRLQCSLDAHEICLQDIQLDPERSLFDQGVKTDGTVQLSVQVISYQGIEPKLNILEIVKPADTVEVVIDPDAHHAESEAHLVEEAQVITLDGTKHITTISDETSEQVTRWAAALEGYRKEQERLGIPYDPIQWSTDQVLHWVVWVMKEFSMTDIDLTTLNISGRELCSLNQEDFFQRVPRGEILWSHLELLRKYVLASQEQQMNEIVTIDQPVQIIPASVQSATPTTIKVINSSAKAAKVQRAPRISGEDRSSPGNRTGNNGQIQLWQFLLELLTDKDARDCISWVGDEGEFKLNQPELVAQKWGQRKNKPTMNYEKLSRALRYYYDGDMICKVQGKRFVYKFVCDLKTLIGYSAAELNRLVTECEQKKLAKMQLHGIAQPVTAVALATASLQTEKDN
In short, it runs like this:
as §1

A further test concerns the target ELF1 (Homo sapiens, UniProt P32519 1-619). In short, it runs like this: as §1
The target of another test is T6, ELK3 (Homo sapiens, UniProt P41970 1-407).
T6 sequence: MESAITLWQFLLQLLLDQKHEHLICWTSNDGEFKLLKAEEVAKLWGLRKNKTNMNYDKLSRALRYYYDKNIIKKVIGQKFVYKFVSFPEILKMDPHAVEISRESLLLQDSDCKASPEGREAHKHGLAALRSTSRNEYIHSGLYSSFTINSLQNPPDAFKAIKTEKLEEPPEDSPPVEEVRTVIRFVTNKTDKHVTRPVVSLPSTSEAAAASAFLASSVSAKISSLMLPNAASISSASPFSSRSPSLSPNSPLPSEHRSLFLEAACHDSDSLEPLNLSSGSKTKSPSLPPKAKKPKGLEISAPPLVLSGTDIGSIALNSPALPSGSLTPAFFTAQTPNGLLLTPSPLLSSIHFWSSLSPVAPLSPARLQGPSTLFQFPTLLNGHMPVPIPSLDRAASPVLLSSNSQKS
In short, it runs like this: as §1

Another test deals with CRX (Homo sapiens, UniProt O43186 1-299). In short, it runs like this:
as §1

In a further test the target is T7, ETS2 (Homo sapiens, UniProt P15036 1-469).
T7 sequence: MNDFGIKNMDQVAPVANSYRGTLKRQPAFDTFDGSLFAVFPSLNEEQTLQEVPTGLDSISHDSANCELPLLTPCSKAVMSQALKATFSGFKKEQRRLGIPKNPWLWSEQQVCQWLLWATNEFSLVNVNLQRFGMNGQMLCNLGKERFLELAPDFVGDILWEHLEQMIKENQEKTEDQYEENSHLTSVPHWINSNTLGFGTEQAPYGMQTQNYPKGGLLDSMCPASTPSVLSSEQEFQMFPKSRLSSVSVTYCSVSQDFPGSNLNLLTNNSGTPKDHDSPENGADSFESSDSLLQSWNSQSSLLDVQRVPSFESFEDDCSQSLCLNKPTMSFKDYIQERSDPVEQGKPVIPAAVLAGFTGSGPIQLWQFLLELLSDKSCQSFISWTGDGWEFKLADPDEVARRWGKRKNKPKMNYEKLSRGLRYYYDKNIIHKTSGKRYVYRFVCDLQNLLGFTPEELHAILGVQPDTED
The essentials:
as §1

A further test addresses T8, ETV7 (Homo sapiens, UniProt Q9Y603 1-341).
T8 sequence: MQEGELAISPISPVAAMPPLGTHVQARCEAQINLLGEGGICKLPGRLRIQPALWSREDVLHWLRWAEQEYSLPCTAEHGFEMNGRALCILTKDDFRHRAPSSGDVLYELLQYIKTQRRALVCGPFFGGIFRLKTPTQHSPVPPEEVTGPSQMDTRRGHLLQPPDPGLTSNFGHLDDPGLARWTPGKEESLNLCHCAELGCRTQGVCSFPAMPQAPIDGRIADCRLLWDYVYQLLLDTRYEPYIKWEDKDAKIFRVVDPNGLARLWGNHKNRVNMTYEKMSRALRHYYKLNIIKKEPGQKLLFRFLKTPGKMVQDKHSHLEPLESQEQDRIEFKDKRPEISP
The essentials:
as §1

Sequence of CRX (O43186 whole entry): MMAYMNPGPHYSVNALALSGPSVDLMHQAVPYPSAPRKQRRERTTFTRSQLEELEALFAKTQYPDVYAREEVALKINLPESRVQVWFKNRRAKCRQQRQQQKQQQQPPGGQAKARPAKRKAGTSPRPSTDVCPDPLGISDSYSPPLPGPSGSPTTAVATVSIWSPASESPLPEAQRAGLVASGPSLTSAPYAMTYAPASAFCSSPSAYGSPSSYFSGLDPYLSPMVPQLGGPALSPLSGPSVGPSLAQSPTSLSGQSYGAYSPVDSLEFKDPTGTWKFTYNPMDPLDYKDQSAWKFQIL
Sequence of ELF1 (P32519 whole entry): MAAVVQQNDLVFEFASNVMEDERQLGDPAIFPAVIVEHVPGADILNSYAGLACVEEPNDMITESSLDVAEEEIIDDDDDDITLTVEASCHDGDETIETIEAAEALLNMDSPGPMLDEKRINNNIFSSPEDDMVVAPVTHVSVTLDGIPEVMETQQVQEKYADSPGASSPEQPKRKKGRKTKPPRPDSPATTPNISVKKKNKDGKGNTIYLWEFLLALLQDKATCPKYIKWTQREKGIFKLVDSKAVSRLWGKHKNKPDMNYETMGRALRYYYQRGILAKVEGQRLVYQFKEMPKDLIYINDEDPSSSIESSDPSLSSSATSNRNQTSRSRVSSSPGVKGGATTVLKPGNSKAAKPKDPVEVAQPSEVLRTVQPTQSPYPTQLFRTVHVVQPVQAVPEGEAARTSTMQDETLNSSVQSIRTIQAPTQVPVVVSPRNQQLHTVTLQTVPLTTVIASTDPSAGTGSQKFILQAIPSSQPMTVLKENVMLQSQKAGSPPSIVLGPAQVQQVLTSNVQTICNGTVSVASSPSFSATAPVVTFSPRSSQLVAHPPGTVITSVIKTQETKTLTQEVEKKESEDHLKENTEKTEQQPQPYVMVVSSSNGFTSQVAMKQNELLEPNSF
Sequence of ETV1 (P50549 whole entry): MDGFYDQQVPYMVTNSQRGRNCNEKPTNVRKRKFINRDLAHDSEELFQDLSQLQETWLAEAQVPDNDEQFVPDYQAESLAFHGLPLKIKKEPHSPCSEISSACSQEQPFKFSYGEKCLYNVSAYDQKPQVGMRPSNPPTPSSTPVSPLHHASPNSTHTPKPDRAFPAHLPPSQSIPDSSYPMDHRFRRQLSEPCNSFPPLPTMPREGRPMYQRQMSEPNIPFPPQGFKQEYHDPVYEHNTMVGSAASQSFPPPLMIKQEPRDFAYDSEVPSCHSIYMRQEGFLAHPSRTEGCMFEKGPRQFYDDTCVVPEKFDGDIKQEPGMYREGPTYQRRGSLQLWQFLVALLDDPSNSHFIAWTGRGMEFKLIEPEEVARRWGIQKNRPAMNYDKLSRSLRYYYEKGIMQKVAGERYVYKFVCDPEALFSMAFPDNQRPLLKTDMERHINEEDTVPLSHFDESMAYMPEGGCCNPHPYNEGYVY

Take CAACGG: the binding signal with ELK4 is 1.01 fold enrichment (6-mer frequency, TF over GST control); in the test with ETV1, 1.01 fold enrichment (6-mer frequency, TF over GST control); in the test with ERF, 1.08 fold enrichment (6-mer frequency, TF over GST control); with ETV3 it was 1.01 fold enrichment (6-mer frequency, TF over GST control).
For the sequence GACCAA, the binding signal in the test with ELK1 was 1.05 fold enrichment (6-mer frequency, TF over GST control); with GABPA, 1.04 fold enrichment (6-mer frequency, TF over GST control); in the test with ELF1 it was 1.02 fold enrichment (6-mer frequency, TF over GST control); with ELK4 it was 1.01 fold enrichment (6-mer frequency, TF over GST control).
Regarding AAAGTC, the binding signal with ELK3 was 1.08 fold enrichment (6-mer frequency, TF over GST control); with ELK4, 1.08 fold enrichment (6-mer frequency, TF over GST control); with CRX, 1.01 fold enrichment (6-mer frequency, TF over GST control); with ETS2, 1.03 fold enrichment (6-mer frequency, TF over GST control); in the test with ETV7 it was 1.05 fold enrichment (6-mer frequency, TF over GST control).
